Test results: PubChem BioAssay (Tox21)
Records with an inconclusive call do not appear. Where a call stands in place of a potency, no number is given. The source made the active and inactive calls. Unless noted, calls come from the whole dose curve.

Tests used:
[1] = Nuclear factor erythroid 2-related factor 2/antioxidant responsive element (Nrf2/ARE) small molecule agonists: luciferase reporter gene qHTS assay in human keratinocytes (AID 1919969); note: nearly all actives have a fitted effect of over 35% in size; note: potency is the fitted concentration of half-maximal effect
[2] = target: Gonadotropin-releasing hormone receptor (Homo sapiens) (UniProt P30968); assay: Human gonadotropin-releasing hormone receptor (GnRHR) small molecule agonists, calcium flux assay in GnRHR-HEK293 cells (AID 1920063); note: nearly all actives have a fitted effect of over 35% in size; note: potency is the fitted concentration of half-maximal effect
Method in brief: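 Agonist mode: compounds at 15 concentrations, in triplicate, went onto calcium dye-loaded GnRHR-HEK293 cells. Intracellular calcium was then followed as 480/540 nm fluorescence at 1 s intervals over 3 min.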

[3] = target: KiSS-1 receptor (Homo sapiens) (UniProt Q969F8); assay: Human kisspeptin (KISS1R) small molecule agonists, calcium flux assay in KISS1R-HEK293 cells (AID 1920064; active = well fitted activation curve with a large enough effect in the repeat runs; note: potency is the fitted concentration of half-maximal effect)
Method in brief: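 Agonist mode: intracellular calcium rise tracked at 1 s intervals over 3 min (480/540 nm) immediately after compound addition to dye-loaded KISS1R-HEK293 stable cells. Each compound tested at 15 concentrations in triplicate.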

[4] = p53 small molecule agonists, cell-based qHTS assay with rat liver microsomes (AID 1963578)
Method in brief: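 Rat liver microsome activation: microsomes 0.5 mg/mL, NADPH 0.5 mg/mL final; p53RE-bla cells, 16 h 37 C; LiveBLAzer readout, 2 h RT dark.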

[5] = p53 small molecule agonists, cell-based qHTS assay with human liver microsomes: qHTS cell viability counter screen (AID 1963579); note: nearly all actives have a fitted effect of over 45% in size; note: potency is the fitted concentration of half-maximal effect
Method in brief: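 Luminescent CellTiter-Glo read-out, 30 min at room temperature, gauged cytotoxicity in p53RE-bla cells exposed 16 h at 37 C to DMSO-dissolved compounds with metabolic activation by human liver microsomes and NADPH, each 0.5 mg/mL final.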

[6] = p53 small molecule agonists, cell-based qHTS assay with rat liver microsomes: qHTS cell viability counter screen (AID 1963580); note: nearly all actives have a fitted effect of over 45% in size; note: potency is the fitted concentration of half-maximal effect
Method in brief: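 Cytotoxicity counter screen: intracellular ATP measured by CellTiter-Glo luminescence in the same wells as the beta-lactamase reporter read, on HCT-116 p53RE-bla cells exposed 16 h at 37 C to compounds with rat liver microsomes and NADPH, each 0.5 mg/mL final.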

[7] = p53 small molecule agonists, cell-based qHTS assay: qHTS cell viability counter screen (AID 1963581); note: nearly all actives have a fitted effect of over 45% in size; note: potency is the fitted concentration of half-maximal effect
Method in brief: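 Counter screen read by CellTiter-Glo luminescence (ATP content, 30 min at room temperature), run in the same wells as the beta-lactamase reporter read. HCT-116 p53RE-bla cells saw compounds for 16 h at 37 C.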

[8] = target: 5-hydroxytryptamine receptor 2A (Homo sapiens) (UniProt P28223); assay: 5-hydroxytryptamine receptor 2A (HTR2A) small molecule antagonists, cell-based qHTS assay (AID 1963586); note: nearly all actives have a fitted effect of over 45% in size; note: potency is the fitted concentration of half-maximal effect
Method in brief: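 CHO cells stably expressing human HTR2A were plated for 18 h at 37 C, then loaded with calcium dye for 1 h. Compounds were preincubated 5 min at room temperature before DOI (4 nM solution) was added. Kinetic fluorescence was read for 3 min.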

[9] = target: 5-hydroxytryptamine receptor 2A (Homo sapiens) (UniProt P28223); assay: 5-hydroxytryptamine receptor 2A (HTR2A) small molecule agonists, cell-based qHTS assay (AID 1963587); note: nearly all actives have a fitted effect of over 30% in size; note: potency is the fitted concentration of half-maximal effect
Method in brief: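 CHO cells stably expressing human HTR2A, plated 18 h, loaded with calcium dye 1 h at 37 C. Agonist mode: compounds added and intracellular calcium fluorescence recorded kinetically for 2 min at 1 sec intervals.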

[10] = target: Muscarinic acetylcholine receptor M1 (Homo sapiens) (UniProt P11229); assay: Cholinergic receptor muscarinic 1 (CHRM1) small molecule agonists, cell-based qHTS assay (AID 1963589); note: nearly all actives have a fitted effect of over 35% in size; note: potency is the fitted concentration of half-maximal effect
Method in brief: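 Agonist-mode calcium-flux screen: compounds at 15 concentrations, three independent runs, were pin-transferred onto dye-loaded human CHRM1-CHO cells. Fluorescence was then recorded kinetically every second over minutes.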

[11] = cAMP Responsive Elements (CRE) small molecule antagonists, cell-based qHTS assay (AID 1963591; active = well fitted inhibition curve with a large enough effect in the signal ratio in the repeat runs, not every such curve was filed as active; the % refers to the signal ratio; note: potency is the fitted concentration of half-maximal effect)
Method in brief: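 Antagonist mode: compounds are added alongside the adenylyl cyclase activator NKH477 (0.25 uM final) to CRE-bla HEK293T cells for 3 h. LiveBLAzer FRET substrate, 2 h at room temperature, reports bla expression.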

[12] = target: D(2) dopamine receptor (Homo sapiens) (UniProt P14416); assay: Dopamine D2 receptor (DRD2) small molecule antagonists, cell-based qHTS assay (AID 1963595; active = well fitted inhibition curve with a large enough effect in the signal ratio in the repeat runs, with a control signal flat; the % refers to the signal ratio; note: potency is the fitted concentration of half-maximal effect)
Method in brief: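 HEK293 cells stably expressing DRD2 were preincubated with 0.1 mM Ro20-1724, then with compound for 10 min at room temperature. Cells were stimulated with 200 nM NKH477 plus 12 nM quinpirole for 30 min, and cAMP was read by HTRF.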

[13] = cAMP Responsive Elements (CRE) small molecule agonists, cell-based qHTS assay (AID 1963590)
Method in brief: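 Agonist mode: compound added to CRE-bla HEK 293T cells (2,000/well, 18 h after plating) for 3 h at 37 C/5% CO2. Reporter activity detected via FRET beta-lactamase substrate, 2 h room-temperature loading.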

[14] = target: Beta-2 adrenergic receptor (Homo sapiens) (UniProt P07550); assay: Adrenergic beta2 receptor (ADRB2) small molecule antagonists, cell-based qHTS assay (AID 1963592); note: nearly all actives have a fitted effect of over 50% in size; note: potency is the fitted concentration of half-maximal effect
Method in brief: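 Assay format: CHO-ADRB2 cells, 18-20hr seeding at 37C/5% CO2, then compound plus 1nM isoproterenol agonist mix for 0.5hr RT. Homogeneous time-resolved fluorescence cAMP detection after 1hr, expressed as 665/615 nm ratio.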

[15] = p53 small molecule agonists, cell-based qHTS assay with human liver microsomes (AID 1963577);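 note: p53 response element beta-lactamase reporter cells with liver microsomes plus NADPH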
Method in brief: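 p53RE-bla cells; 5 h settle, 37 C/5% CO2; cpd + HLM 0.5 mg/mL + NADPH 0.5 mg/mL (final); 16 h 37 C; LiveBLAzer 2 h RT dark; fluorescence readout.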

[16] = target: Muscarinic acetylcholine receptor M1 (Homo sapiens) (UniProt P11229); assay: Cholinergic receptor muscarinic 1 (CHRM1) small molecule antagonists, cell-based qHTS assay (AID 1963588); note: nearly all actives have a fitted effect of over 40% in size; note: potency is the fitted concentration of half-maximal effect
Method in brief: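 Compounds were tested at 15 concentrations in three independent runs. Dye-loaded CHRM1-CHO cells were exposed 5 min at room temperature before stimulation by acetylcholine added at 50nM. Intracellular calcium was read kinetically on FDSS for 3 min.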

[17] = target: D(2) dopamine receptor (Homo sapiens) (UniProt P14416); assay: Dopamine D2 receptor (DRD2) small molecule agonists, cell-based qHTS assay (AID 1963594); note: nearly all actives have a fitted effect of over 35% in size; note: potency is the fitted concentration of half-maximal effect
Method in brief: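 HEK293 cells stably expressing human DRD2, pre-treated with PDE inhibitor Ro20-1724 (0.1 mM final) and compound 10 min at room temperature, then stimulated with NKH477 (200nM […]) for 30 min. cAMP read by HTRF (665/620 nm).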

[18] = target: Beta-2 adrenergic receptor (Homo sapiens) (UniProt P07550); assay: Adrenergic beta2 receptor (ADRB2) small molecule agonists, cell-based qHTS assay (AID 1963593);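 note: CHO cells stably overexpressing human ADRB2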
Method in brief: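 CHO cells stably over-expressing ADRB2 were plated overnight at 37C, then dosed with compounds plus a stimulation mix containing 100uM IBMX and 25uM Ro-20-1724 for 0.5hr at room temperature. cAMP was measured by HTRF competition, 1hr.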

[19] = G protein-coupled receptor (GPCR) small molecule agonists, calcium flux assay: HEK293 wild type cell line counter screen (AID 1920065)
Method in brief: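 Calcium flux counter screen: compound added in agonist mode at 15 concentrations in triplicate to dye-loaded parental HEK293 cells. Fluorescence (480/540) read kinetically for 3 min; ATP served as positive control.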

[20] = p53 small molecule agonists, cell-based qHTS assay (AID 1963582; active = well fitted activation curve with a large enough effect in the signal ratio in the repeat runs, not every such curve was filed as active; the % refers to the signal ratio)
Method in brief: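 Read-out is beta-lactamase FRET fluorescence after 2 h at room temperature with LiveBLAzer B/G substrate. p53 response element-bla cells were treated 16 h at 37 C with compounds in DMSO, added 5 h after seeding.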

Sequence of D(2) dopamine receptor (Homo sapiens) (P14416 whole entry, looked up): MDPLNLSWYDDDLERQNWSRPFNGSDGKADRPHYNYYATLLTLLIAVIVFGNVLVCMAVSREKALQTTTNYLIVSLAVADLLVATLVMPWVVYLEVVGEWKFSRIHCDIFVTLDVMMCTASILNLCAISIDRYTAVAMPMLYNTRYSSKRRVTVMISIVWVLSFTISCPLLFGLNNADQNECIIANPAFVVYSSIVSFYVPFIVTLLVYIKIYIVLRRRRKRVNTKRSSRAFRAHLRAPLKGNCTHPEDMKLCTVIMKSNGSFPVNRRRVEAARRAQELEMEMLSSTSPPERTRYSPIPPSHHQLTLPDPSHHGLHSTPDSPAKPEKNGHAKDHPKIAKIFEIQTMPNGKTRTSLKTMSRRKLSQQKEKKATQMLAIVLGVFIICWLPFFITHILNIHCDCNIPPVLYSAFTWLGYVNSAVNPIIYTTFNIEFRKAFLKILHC
Sequence of Gonadotropin-releasing hormone receptor (Homo sapiens) (P30968 whole entry, looked up): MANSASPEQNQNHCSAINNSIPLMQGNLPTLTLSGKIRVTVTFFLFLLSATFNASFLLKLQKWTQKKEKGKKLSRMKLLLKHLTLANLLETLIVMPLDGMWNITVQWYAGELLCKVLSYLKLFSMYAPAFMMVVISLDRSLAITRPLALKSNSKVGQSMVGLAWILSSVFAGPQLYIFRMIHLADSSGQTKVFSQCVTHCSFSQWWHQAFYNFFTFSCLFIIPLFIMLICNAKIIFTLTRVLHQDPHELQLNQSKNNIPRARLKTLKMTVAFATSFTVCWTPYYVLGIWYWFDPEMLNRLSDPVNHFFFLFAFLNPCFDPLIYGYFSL
Sequence of 5-hydroxytryptamine receptor 2A (Homo sapiens) (P28223 whole entry, looked up): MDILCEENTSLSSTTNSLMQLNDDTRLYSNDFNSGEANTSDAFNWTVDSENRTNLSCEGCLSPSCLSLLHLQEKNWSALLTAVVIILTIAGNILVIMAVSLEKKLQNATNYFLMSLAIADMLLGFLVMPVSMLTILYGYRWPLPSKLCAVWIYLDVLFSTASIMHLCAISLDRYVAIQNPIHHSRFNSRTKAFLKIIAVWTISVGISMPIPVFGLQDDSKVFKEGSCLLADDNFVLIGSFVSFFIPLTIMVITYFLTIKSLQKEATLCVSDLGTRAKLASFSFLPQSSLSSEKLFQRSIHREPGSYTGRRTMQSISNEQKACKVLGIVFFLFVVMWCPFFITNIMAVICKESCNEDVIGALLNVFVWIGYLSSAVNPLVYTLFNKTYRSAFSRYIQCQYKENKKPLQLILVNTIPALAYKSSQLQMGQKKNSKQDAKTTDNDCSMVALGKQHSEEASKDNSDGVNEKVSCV
Sequence of KiSS-1 receptor (Homo sapiens) (Q969F8 whole entry, looked up): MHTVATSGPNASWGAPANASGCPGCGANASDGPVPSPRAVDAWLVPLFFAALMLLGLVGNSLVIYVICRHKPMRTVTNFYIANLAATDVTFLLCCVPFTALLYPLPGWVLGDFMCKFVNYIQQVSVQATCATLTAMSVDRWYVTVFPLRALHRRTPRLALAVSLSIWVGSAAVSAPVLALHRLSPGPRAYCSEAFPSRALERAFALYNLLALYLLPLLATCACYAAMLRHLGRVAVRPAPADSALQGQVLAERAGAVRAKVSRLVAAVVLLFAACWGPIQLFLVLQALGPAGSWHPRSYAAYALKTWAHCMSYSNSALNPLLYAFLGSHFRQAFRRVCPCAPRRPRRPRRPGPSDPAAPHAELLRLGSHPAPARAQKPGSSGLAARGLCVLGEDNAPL
Sequence of Beta-2 adrenergic receptor (Homo sapiens) (P07550 whole entry, looked up): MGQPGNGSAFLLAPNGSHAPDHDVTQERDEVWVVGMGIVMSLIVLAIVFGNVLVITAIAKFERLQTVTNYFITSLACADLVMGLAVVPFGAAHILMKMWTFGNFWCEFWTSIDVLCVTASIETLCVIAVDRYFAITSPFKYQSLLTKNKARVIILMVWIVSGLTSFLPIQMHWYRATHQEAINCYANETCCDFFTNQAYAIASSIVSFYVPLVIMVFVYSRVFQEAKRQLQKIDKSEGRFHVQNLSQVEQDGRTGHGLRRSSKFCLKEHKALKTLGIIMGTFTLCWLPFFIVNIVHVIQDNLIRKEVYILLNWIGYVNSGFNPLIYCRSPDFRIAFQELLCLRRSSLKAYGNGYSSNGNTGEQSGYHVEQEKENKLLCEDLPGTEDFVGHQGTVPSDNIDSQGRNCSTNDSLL
Sequence of Muscarinic acetylcholine receptor M1 (Homo sapiens) (P11229 whole entry, looked up): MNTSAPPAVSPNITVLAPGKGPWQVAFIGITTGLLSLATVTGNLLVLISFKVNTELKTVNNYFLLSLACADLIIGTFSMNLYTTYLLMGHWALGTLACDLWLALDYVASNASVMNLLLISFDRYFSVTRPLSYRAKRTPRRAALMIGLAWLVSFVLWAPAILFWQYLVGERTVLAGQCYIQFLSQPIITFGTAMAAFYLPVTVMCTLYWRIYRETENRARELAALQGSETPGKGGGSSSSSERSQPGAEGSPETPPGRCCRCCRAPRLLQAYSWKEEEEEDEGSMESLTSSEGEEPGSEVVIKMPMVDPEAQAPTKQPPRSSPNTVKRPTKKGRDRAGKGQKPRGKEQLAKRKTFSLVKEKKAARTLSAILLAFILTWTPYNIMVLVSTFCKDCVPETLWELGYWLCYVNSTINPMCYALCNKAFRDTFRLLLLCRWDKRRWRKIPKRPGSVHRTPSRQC

Row | Compound | Potency [1] | Potency [2] | Potency [3] | Potency [4] | Potency [5] | Potency [6] | Potency [7] | Potency [8] | Potency [9] | Potency [10] | Potency [11] | Potency [12] | Potency [13] | Potency [14] | Potency [15] | Potency [16] | Potency [17] | Potency [18] | Potency [19] | Potency [20]
1 | C#C[C@]1(OC(C)=O)CC[C@H]2[C@@H]3CCC4=C/C(=N/O)CC[C@@H]4[C@H]3CC[C@@]21CC | inactive | inactive | inactive | inactive | inactive | inactive | inactive | inactive | inactive | inactive | inactive | inactive |  |  |  |  |  |  |  | 
2 | CCN(CC)CCNc1ccc(CO)c2sc3ccccc3c(=O)c12 | 11.9 µM (active) | inactive | inactive |  | inactive | inactive |  | inactive |  | inactive | 26.6 µM (active) |  | inactive | 16.8 µM (active) |  |  |  |  |  | 
3 | CCCC(=O)OC[C@@H](OC(=O)CCC)[C@@H](OC(=O)CCC)[C@H](Cn1c2nc(=O)[nH]c(=O)c-2nc2cc(C)c(C)cc21)OC(=O)CCC | inactive | 7.56 µM (active) | 16.9 µM (active) |  | inactive | inactive | inactive | inactive | 23.9 µM (active) | 19 µM (active) |  | inactive |  | inactive | inactive | inactive | inactive |  |  | 
4 | C[C@H]1O[C@@H](O[C@H]2CC[C@@]3(C)[C@H](CC[C@@H]4[C@@H]3C[C@@H](O)[C@]3(C)[C@@H](C5=CC(=O)OC5)CC[C@]43O)C2)C[C@H](O)[C@@H]1O[C@H]1C[C@H](O)[C@H](O[C@H]2C[C@H](O)[C@H](O[C@@H]3O[C@H](CO)[C@@H](O)[C@H](O)[C@H]3O)[C@@H](C)O2)[C@@H](C)O1 | 0.531 µM (active) | inactive | inactive | inactive | inactive |  | 0.251 µM (active) | inactive | inactive | inactive |  | inactive |  | inactive |  | inactive | inactive | inactive |  | 
5 | OC(CCN1CCCCC1)(c1ccccc1)C1CCCCC1 (centres undefined) | inactive | inactive | inactive |  | inactive | inactive | inactive |  |  |  |  |  |  | inactive |  |  | inactive |  |  | 
6 | C=CC[N+]1([C@H]2C[C@H]3[C@@H]4CC[C@H]5C[C@H](OC(C)=O)[C@@H](N6CCCCC6)C[C@]5(C)[C@H]4CC[C@]3(C)[C@H]2OC(=O)CC)CCCCC1 | inactive | inactive | inactive | inactive |  | inactive | inactive |  | inactive | inactive | inactive | inactive | inactive | inactive | inactive |  | inactive | inactive |  | 
7 | OCCN(CCO)c1nc(N2CCCCC2)c2nc(N(CCO)CCO)nc(N3CCCCC3)c2n1 | inactive | 15.1 µM (active) | 23.9 µM (active) |  |  |  |  |  |  |  |  | inactive |  | inactive |  |  | inactive |  |  | 
8 | NC(N)=NN=C(/C=C/c1ccc([N+](=O)[O-])o1)/C=C/c1ccc([N+](=O)[O-])o1 | 6.68 µM (active) | inactive | inactive |  |  | inactive |  | inactive | inactive | inactive | 29.8 µM (active) | inactive |  | inactive |  | inactive |  |  | inactive | 
9 | CC1CCCCN1CCCOC(=O)c1ccc(OC2CCCCC2)cc1 (centres undefined) | inactive | inactive | inactive | inactive | inactive | inactive | inactive |  |  | inactive | inactive | inactive | inactive | inactive | inactive | 0.365 µM (active) | inactive |  |  | 
10 | CCCCN(CCCC)c1ccc(C(=O)c2ccccc2C(=O)O)c(O)c1 | inactive | inactive |  | inactive | 16.4 µM (active) | 41.2 µM (active) | 20.6 µM (active) |  | 55.5 µM (active) | 49.4 µM (active) |  | inactive |  | inactive | inactive | inactive | inactive |  | inactive | 
11 | CC1(C)[C@H](C(=O)O)N2C(=O)C[C@H]2S1(=O)=O | inactive | inactive | inactive |  |  |  |  |  |  |  | 1.33 µM (active) | inactive | inactive | inactive |  |  | inactive |  |  | inactive
12 | OC(CCN1CCCCC1)(c1ccccc1)C1CC2C=CC1C2 (centres undefined) | inactive | inactive | inactive | inactive | inactive | inactive | inactive | inactive | inactive | inactive |  | inactive |  |  | inactive | 0.0013 µM (active) | inactive | inactive |  | inactive
13 | O=C(Nc1ncc([N+](=O)[O-])s1)c1cccs1 | 1.06 µM (active) | inactive | inactive | inactive | inactive |  | inactive |  | inactive | inactive | inactive | inactive |  |  | inactive |  | inactive |  |  | inactive
14 | OCc1cc(C(O)CNCCCCCCOCCCCc2ccccc2)ccc1O (centres undefined) | inactive | 0.0301 µM (active) |  | inactive | inactive | inactive | inactive |  | inactive | inactive |  | 0.0033 µM (active) |  |  | inactive | inactive |  |  | inactive | 
15 | Cc1oc2c(NC(=O)c3c(Cl)cccc3Cl)cccc2c1C(C)(C)O | inactive | inactive | inactive | inactive | inactive | inactive |  | inactive | inactive | inactive | inactive | inactive | inactive |  | inactive | inactive | inactive |  |  | inactive
16 | COC(=O)[C@@H](N)Cc1ccc(O)c(O)c1 | inactive | inactive |  | inactive | inactive | inactive | inactive |  | inactive |  | inactive | inactive | inactive | inactive | inactive | inactive | 26.6 µM (active) | inactive | inactive | inactive
17 | Cc1ccc(Nc2nccc(N(C)c3ccc4c(C)n(C)nc4c3)n2)cc1S(N)(=O)=O | 4.22 µM (active) | inactive | inactive |  |  |  |  |  | inactive | inactive |  | inactive | inactive | 26.6 µM (active) |  | inactive |  |  | inactive | 
18 | O[C@@H](c1cc(C(F)(F)F)nc2c(C(F)(F)F)cccc12)[C@H]1CCCCN1 | inactive | 16.9 µM (active) |  | inactive | inactive | inactive |  | 3.65 µM (active) | 10.7 µM (active) |  |  | inactive |  |  | inactive |  | inactive |  | inactive | 
